We go through 24 molecules from PubChem BioAssay (NCATS).

Where “and” joins values, the source holds several entries; their conditions need not be identical. Equal entries are not always repeated. Records with an inconclusive call do not appear. Calls of active or inactive are those of the source. The call rests on the fitted dose curve; in most records, active means well fitted curve in the direction sought with a large enough effect; inconclusive means small, poorly fitted or top-dose-only effect, or another doubt; inactive means no such curve, though single readings can be large; an effect the other way counts as inactive or inconclusive.

Assay [1] is described as follows: qHTS of pediatric cancer cell lines to identify multiple opportunities for drug repurposing: Primary screen for MG 63 (6-TG R) cells (AID 1347105). Further: nearly all actives have a fitted effect of over 50% in size. Further: potency means the concentration at half of the fitted maximal effect. In short, it runs like this: (§1)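 Plated cells (500-1,000 per well, growth media) were allowed to settle for 5 hours, treated with compound dilutions for 48 hours, then lysed with CellTiter-Glo for 15 min at room temperature before luminescence reading.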

A short description of assay [2]: qHTS of pediatric cancer cell lines to identify multiple opportunities for drug repurposing: Primary screen for control Hh wild type fibroblast cells (AID 1347106).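 Further: series mostly up to about 46 µM; a drop in luminescence marks cytotoxicity and a rise apparent proliferation; nearly all actives have a fitted effect of over 55% in size.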 The procedure, abridged: (§2)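 Cells (500-1,000/well) in growth media were settled 5 h at 37 degrees C, then given compounds for 48 h. Viability was read as CellTiter-Glo luminescence. Primary runs used MIPE at 11 points (0.78 nM-46 µM) and NPC at 8 points (0.59 nM-46 µM); follow-ups used 11 points.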

The nature of assay [3]: qHTS of pediatric cancer cell lines to identify multiple opportunities for drug repurposing: Primary screen for Rh41 cells (AID 1347108). Further: nearly all actives have a fitted effect of over 70% in size. Further: potency means the concentration at half of the fitted maximal effect. The procedure, abridged:
as §1

Assay [4] is described as follows: qHTS of pediatric cancer cell lines to identify multiple opportunities for drug repurposing: Primary screen for Rh30 cells (AID 1347107). Further: series mostly up to about 46 µM; nearly all actives have a fitted effect of over 75% in size. In short, it runs like this:
as §2

Assay [5] can be described thus: qHTS of pediatric cancer cell lines to identify multiple opportunities for drug repurposing: Confirmatory screen for NB1643 cells (AID 1347109). Further: nearly all actives have a fitted effect of over 45% in size. In short, it runs like this: as §2
Assay [6] is described as follows: qHTS of pediatric cancer cell lines to identify multiple opportunities for drug repurposing: Confirmatory screen for SK-N-MC cells (AID 1347111).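 Further: cells exposed to compound for 48 h before the readout; nearly all actives have a fitted effect of over 70% in size.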 Further: potency means the concentration at half of the fitted maximal effect. In short, it runs like this:
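Metabolically active cells were quantified by ATP-dependent luminescence (CellTiter-Glo, 15 min at room temperature) following 48 h treatment. Cells had been plated at 500-1,000 per well and settled for 5 h beforehand.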

Assay [7] in a line: qHTS of pediatric cancer cell lines to identify multiple opportunities for drug repurposing: Confirmatory screen for BT-12 cells (AID 1347112). Further: nearly all actives have a fitted effect of over 55% in size. The procedure, abridged: as §2
Assay [8] is described as follows: qHTS of pediatric cancer cell lines to identify multiple opportunities for drug repurposing: Confirmatory screen for LAN-5 cells (AID 1347113). Further: nearly all actives have a fitted effect of over 65% in size. The procedure, abridged: as §2
Assay [9] is described as follows: qHTS of pediatric cancer cell lines to identify multiple opportunities for drug repurposing: Confirmatory screen for DAOY cells (AID 1347114). Further: nearly all actives have a fitted effect of over 65% in size. Further: potency means the concentration at half of the fitted maximal effect. In short, it runs like this:
(§3)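 Viability measured as metabolically active cells via CellTiter-Glo luminescence following 48 hours of compound exposure, 11-point dilutions in confirmatory testing. 500-1,000 cells/well plated 5 hours before dosing; controls were DMSO and 2.3 µM bortezomib.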

Assay [10] in a line: qHTS of pediatric cancer cell lines to identify multiple opportunities for drug repurposing: Confirmatory screen for NB-EBc1 cells (AID 1347115).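 Further: cells exposed to compound for 48 h before the viability read; nearly all actives have a fitted effect of over 45% in size.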 Further: potency means the concentration at half of the fitted maximal effect. The procedure, abridged: as §2
The nature of assay [11]: qHTS of pediatric cancer cell lines to identify multiple opportunities for drug repurposing: Confirmatory screen for SJ-GBM2 cells (AID 1347116). Further: nearly all actives have a fitted effect of over 60% in size. The procedure, abridged: as §3
The nature of assay [12]: qHTS of pediatric cancer cell lines to identify multiple opportunities for drug repurposing: Confirmatory screen for TC32 cells (AID 1347118).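 Further: cells exposed to compound for 48 h before the read; nearly all actives have a fitted effect of over 65% in size.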 Further: potency means the concentration at half of the fitted maximal effect. In short, it runs like this: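 TC32 cells, 500-1,000/well in growth medium, compound-treated 48 h at 37 °C; viability from CellTiter-Glo luminescence. Primary screen: MIPE 11-point (0.78 nM–46 µM final), NPC 8-point (0.59 nM–46 µM final); confirmatory at 11-point dilutions.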

Assay [13] can be described thus: qHTS of pediatric cancer cell lines to identify multiple opportunities for drug repurposing: Confirmatory screen for control Hh wild type fibroblast cells (AID 1347121). Further: nearly all actives have a fitted effect of over 70% in size. In short, it runs like this:
as §2

The nature of assay [14]: qHTS of pediatric cancer cell lines to identify multiple opportunities for drug repurposing: Confirmatory screen for U-2 OS cells (AID 1347122). Further: nearly all actives have a fitted effect of over 65% in size. Further: potency means the concentration at half of the fitted maximal effect. The procedure, abridged: as §2
The nature of assay [15]: qHTS of pediatric cancer cell lines to identify multiple opportunities for drug repurposing: Confirmatory screen for Rh41 cells (AID 1347123).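 Further: 48 h compound exposure; nearly all actives have a fitted effect of over 60% in size.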 The procedure, abridged:
as §2

Assay [16] is described as follows: qHTS of pediatric cancer cell lines to identify multiple opportunities for drug repurposing: Confirmatory screen for RD cells (AID 1347124). The procedure, abridged:
as §2

Assay [17] is described as follows: qHTS of pediatric cancer cell lines to identify multiple opportunities for drug repurposing: Confirmatory screen for Rh18 cells (AID 1347125). Further: nearly all actives have a fitted effect of over 55% in size. In short, it runs like this: as §2
The nature of assay [18]: qHTS of pediatric cancer cell lines to identify multiple opportunities for drug repurposing: Confirmatory screen for Rh30 cells (AID 1347126). Further: nearly all actives have a fitted effect of over 55% in size. Further: potency means the concentration at half of the fitted maximal effect. The procedure, abridged: as §2
Assay [19] is described as follows: qHTS of pediatric cancer cell lines to identify multiple opportunities for drug repurposing: Confirmatory screen for MG 63 (6-TG R) cells (AID 1347119). Further: nearly all actives have a fitted effect of over 55% in size. Further: potency means the concentration at half of the fitted maximal effect. In short, it runs like this:
as §2

For `O=C(Nc1cccnc1)N1CCC(Cc2cccc(Oc3ccc(C(F)(F)F)cn3)c2)CC1`, the Potency entry in assay [1], in [2] and in assay [3] was “inactive” throughout.

`CNC(=O)c1ccc(N2C(=S)N(c3ccc(C#N)c(C(F)(F)F)c3)C(=O)C2(C)C)cc1F`: the Potency result in [1], in [2] and in [3] was “inactive” throughout.

`Cc1cn[nH]c1`: the Potency entry in assay [1], in assay [2], in assay [4], in assay [5], in assay [6] and in assay [7] was “inactive” throughout. Further, the Potency entry in assay [8], in assay [9], in assay [10], in assay [11], in [12] and in [13] was “inactive” each time. For the same molecule, the Potency entry in assay [14], in assay [15], in [16], in assay [17] and in [18] was “inactive” each time.

For the molecule `CCC(C)(C)C(=O)O[C@H]1C[C@@H](C)C=C2C=C[C@H](C)[C@H](CC[C@@H]3C[C@@H](O)CC(=O)O3)[C@H]21`, the Potency in assay [1] is 2.66 µM (active) and 4.69 µM (active); in assay [9] it was 5.85 µM (active); in assay [12], 16.5 µM (active); in [19], 2.93 µM (active); in assay [14], 10.4 µM (active); in assay [18], 16.5 µM (active). For the same molecule, the Potency entry in assay [2], in assay [3], in [7], in assay [8] and in assay [10] was “inactive” each time.

With `Cc1oncc1C(=O)Nc1ccc(C(F)(F)F)cc1`, the Potency entry in assay [1], in assay [2], in assay [3], in [5], in assay [7] and in assay [8] was “inactive” in each case. In addition, the Potency result in assay [9], in assay [10], in [13], in assay [14], in assay [15] and in assay [17] was “inactive” in each case. In addition, the Potency result in assay [18] was “inactive”. Besides, the Potency in assay [6] is 7.37 µM (active).

For the molecule `COc1ccc2c3n(c(=NC(=O)c4cccnc4)nc2c1OC)CCN3`, the Potency is 2.35 µM (active) in assay [1] and 0.935 µM (active) in assay [3]. Besides, the Potency entry in assay [2] and in [4] was “inactive” throughout.

For the molecule `CC(C)NCC(O)COc1ccc(COCCOC(C)C)cc1` (stereo not drawn), the Potency entry in [1], in [2], in assay [4] and in [3] was “inactive” throughout.

Regarding `C[C@]1(c2nc3c(C(N)=O)cccc3[nH]2)CCCN1`, the Potency entry in assay [1], in [2], in assay [5], in assay [8], in [9] and in assay [10] was “inactive” in each case. In addition, the Potency result in [11], in [19], in assay [13], in assay [14], in assay [15] and in [16] was “inactive” in each case. The Potency entry in assay [17] and in assay [18] was “inactive” in each case. The Potency in assay [12] is 18.5 µM (active).

Regarding `CCn1cc(C(=O)O)c(=O)c2cc(F)c(N3CCNC(C)C3)c(F)c21` (stereo not drawn), the Potency result in assay [1], in assay [2], in assay [4] and in assay [3] was “inactive” each time.

On to `Cc1ccc(N(CC2=NCCN2)c2cccc(O)c2)cc1`, for which the Potency result in assay [1], in [2] and in [3] was “inactive” throughout.

As to `O=C1CCc2cc(OCCCCc3nnnn3C3CCCCC3)ccc2N1`, the Potency result in assay [1], in assay [2], in assay [4] and in assay [3] was “inactive” throughout.

With `COc1cc(Nc2ncc3c(n2)-c2ccc(Cl)cc2C(c2c(F)cccc2OC)=NC3)ccc1C(=O)O`, the Potency in assay [1] was 5.9 µM (active); in [6] it was 0.261 µM (active); in assay [10], 20.8 µM (active); in [12], 0.147 µM (active); in [19], 0.233 µM (active); in [14] it was 10.4 µM (active). Further, the Potency entry in assay [2], in assay [7], in assay [11], in assay [13], in assay [16] and in assay [17] was “inactive” throughout. Also, the Potency result in assay [18] was “inactive”.

With `OC[C@H](Cc1ccccc1)Nc1nc(Oc2ccc3c(c2)CCC3)nc2c1ncn2Cc1ccc(-c2ccccc2)cc1`, the Potency entry in assay [1], in assay [2], in assay [3], in assay [5], in assay [7] and in assay [11] was “inactive” in each case. The Potency entry in assay [13], in [16] and in [17] was “inactive” each time. Moreover, the Potency in assay [6] was 2.33 µM (active).

Regarding `CC(C)OC(=O)C1=CN(C(=O)c2ccc(F)c(F)c2)CC(C)(C)c2c1[nH]c1ccccc21`, the Potency entry in assay [1], in assay [2], in assay [4] and in assay [3] was “inactive” each time.

As for `COc1ccc(CCN2CCN(CCCc3ccccc3)CC2)cc1OC`, the Potency result in assay [1], in [2], in assay [4] and in [3] was “inactive” each time.

For the molecule `OCCC#Cc1nc(-c2ccc(F)cc2)c(-c2ccncc2)n1CCCc1ccccc1`, the values for the Potency in assay [1] and in assay [3] were 29.6 µM (active) and 18.7 µM (active), respectively. In addition, in [2], the Potency result was “inactive”.

Take `c1ccc(-c2nn3c(c2-c2ccnc4cc(OCCN5CCOCC5)ccc24)CCC3)nc1`: the Potency result in assay [1], in assay [2] and in assay [3] was “inactive” in each case.

With `NS(=O)(=O)c1cc2c(cc1Cl)NC=NS2(=O)=O`, the Potency result in assay [1], in assay [2] and in [3] was “inactive” each time.

Consider `NCCCC(N)(C(=O)O)C(F)F` (stereo not drawn), for which the Potency result in assay [1], in assay [2], in assay [3], in assay [5], in assay [6] and in assay [7] was “inactive” in each case. Moreover, the Potency entry in assay [8], in assay [9], in assay [10], in assay [11], in assay [19] and in assay [13] was “inactive” throughout. Further, the Potency result in assay [14], in [15], in assay [16], in [17] and in assay [18] was “inactive” throughout.

Take `CNC[C@H](O)c1cccc(O)c1`: the Potency entry in assay [1], in assay [2] and in assay [3] was “inactive” in each case.

`COc1ccc(C2=N[C@H](c3ccc(Cl)cc3)[C@H](c3ccc(Cl)cc3)N2C(=O)N2CCNC(=O)C2)c(OC(C)C)c1`: the Potency result in assay [2] is “inactive”. For the same molecule, the Potency in [3] is 18.7 µM (active).

`N#CC[C@H](C1CCCC1)n1cc(-c2ncnc3[nH]ccc23)cn1`: the Potency result in [2] was “inactive”.

As for `CC(=O)NC(C)c1ccc(Oc2ccc(OC(C)C)cc2)cc1` (stereo not drawn), in [2], the Potency result is “inactive”.

As to `CC(C=CC1=C(C)CCCC1(C)C)=CC=CC(C)=CC(=O)O`, the Potency was 9.35 µM (active) in assay [1] and 16.5 µM (active) in assay [12]. The Potency result in [7], in assay [8], in assay [9], in [10], in assay [11] and in assay [13] was “inactive” throughout. Also, the Potency entry in [14], in [16], in assay [17] and in [18] was “inactive” in each case.
